Results taken from PubChem BioAssay (NCATS).
Unmarked numbers belong to inactive results. Records with an inconclusive call do not appear. Activity calls are given as the source filed them. Unless noted, the call rests on the fitted dose curve; in most records, active means well fitted curve in either direction with a large enough effect (not every such curve was filed as active); inconclusive means small, poorly fitted or top-dose-only effect, or another doubt; inactive means flat fitted curve, though single readings scatter.

Assays:
[1] = target: Lysosomal acid glucosylceramidase (Homo sapiens) (UniProt P04062); experiment: Glucocerebrosidase-p2 (AID 348; in the data active means potency below about 10 µM; further: potency means the concentration at half of the fitted maximal effect); details: purified GBA, blue fluorogenic substrate, 40 min
Summary of the method: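 Normal human glucocerebrosidase (0.2 nM) with blue fluorogenic substrate (80 uM final) in citrate/phosphate pH 5.9 with 10mM sodium taurocholate, 0.01% tween-20; 40 min RT, NaOH/glycine stop; fluorescence Ex 365/Em 440; AC50 from a titration from 0.6 nM upwards.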

[2] = AP1 Signaling Pathway (AID 357); details: ME-180 AP-1-bla reporter, EGF-induced, beta-lactamase ratio, 5 h; at 7.69 µM (top of the series) unless noted; further: on the % scale 0 is the no-effect control and ±100 the full control effect
Summary of the method: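 AP-1-bla ME-180 cells with beta-lactamase reporter under AP-1 response element, stimulated with EC50 EGF; compounds titrated, 5 hours at 37 degrees Celsius. CCF4 read at 460/530 nm ratio; positive and negative modulators judged by AC50.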

[3] = NFAT Signaling Pathway (AID 444); details: Jurkat NFAT-bla M1, carbachol, beta-lactamase ratio, 5 h; at 7.69 µM (top of the series) unless noted;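 further: carbachol stimulus at about its EC50 of 1 µM final; on the % scale 0 is the no-effect control and ±100 the full control effect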
Summary of the method: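 Jurkat cells carrying an NFAT-driven β-lactamase reporter and co-transfected muscarinic M1 receptor were treated with compound plus carbachol (1 uM final, an EC50 level) for 5 h at 37 °C. CCF4 loading followed for 1 h at RT; 460/530 nm ratio gave %activity.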

[4] = Stat Signaling Pathway (AID 446); details: ME-180 (cervical carcinoma) SIE beta-lactamase reporter, IL-6 stimulated, 5 h; at 7.69 µM (top of the series) unless noted;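 further: ME-180 cervical cancer cells given 40 pM IL-6 alongside compound; SIE-controlled beta-lactamase reporter measured as 460/530 nm FRET emission ratio; on the % scale 0 is the no-effect control and ±100 the full control effect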
Summary of the method: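 Normalization used AC90 stimulation (300 pM IL-6) and AC90 inhibition (125 nM pan-JAK inhibitor at 40 pM IL-6). The underlying signal is SIE-driven beta-lactamase in ME-180 cells after 5 h IL-6 exposure with compound.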

[5] = target: Glucocorticoid receptor (Homo sapiens) (UniProt P04150); experiment: GR-GFP Redistribution (AID 450;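 active means compounds whose dose series gives a full or clear partial fitted curve of increased nuclear translocation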; further: potency means the concentration at half of the fitted maximal effect); details: U2OS GR-GFP nuclear translocation, laser cytometry, 2 h
[6] = target: Glucocorticoid receptor (Homo sapiens) (UniProt P04150); experiment: GR-EFC Redistribution (AID 451; calls by dose curve; further: potency means the concentration at half of the fitted maximal effect); details: CHO-K1 GR-EFC translocation, beta-gal luminescence, 2 h
Summary of the method: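 CHO-K1 cells stably expressing nuclear-localized β-gal enzyme acceptor and GR fused C-terminally to the enzyme donor fragment; ligand-driven nuclear translocation restores β-gal by complementation. Compounds titrated up to 46 uM final, 2 h at 37 °C; luminescence read.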

[7] = target: Mitogen-activated protein kinase 10 (Mus musculus) (UniProt Q61831); experiment: JNK3 AlphaScreen Assay (AID 530); details: JNK3 lysate, c-Jun phosphorylation; series mostly up to 11.4 µM;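 further: kinase came from lysate of stimulated human HepG2 cells; signal reports phosphorylation of biotinylated GST-cJun 1-79 at Ser73 with 10 µM ATP; on the % scale 0 is the no-effect control and ±100 the full control effect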
Summary of the method: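 Phosphorylation of biotinylated GST-cJun(1-79) at Ser73 is measured by AlphaScreen proximity luminescence. Enzyme is JNK3 in HepG2 lysates activated with interleukin-1beta and tumor necrosis factor alpha; ATP is 10 uM final.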

[8] = target: 3',5'-cyclic-AMP phosphodiesterase 4B (Homo sapiens) (UniProt Q07343); experiment: qHTS Assay for Inhibitors of PDE-IV (AID 607; active means well fitted activation curve with a large enough effect in the main read-out, with a control signal flat, not every such curve was filed as active; further: % of control where 0% means no effect); details: HEK293 ACTOne CNG channel cells, membrane potential fluorescence; series mostly up to 22.9 µM
Summary of the method: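 HEK293 ACTOne cells with CNG channel (1000/well), endogenous PDE4; membrane potential dye, compounds up to 22.9 uM final. Fluorescence Ex 535/Em 590; RO 20-1724 (100 uM final) as reference.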

[9] = target: Cytochrome P450 2C9 (Homo sapiens) (UniProt P11712); experiment: qHTS Assay for Inhibitors and Substrates of Cytochrome P450 2C9 (AID 883; active means well fitted curve in the direction sought with a large enough effect; an effect the other way counts as inactive or inconclusive; further: nearly all actives have a fitted effect of over 60% in size; further: potency means the concentration at half of the fitted maximal effect); details: recombinant CYP2C9, luciferin-H luminescence, 60 min; series mostly up to 11.4 µM
Summary of the method: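 A luminogenic readout tracked human CYP2C9 (10nM) converting deoxyluciferin (100uM, at KM) in 25mM KPO4 during 60 min at 37C with regenerated NADPH. Values normalized to 57uM sulphaphenazole as complete inhibition.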

[10] = target: Cytochrome P450 3A4 (Homo sapiens) (UniProt P08684); experiment: qHTS Assay for Activators of Cytochrome P450 3A4 (AID 885; active means well fitted curve in the direction sought with a large enough effect; an effect the other way counts as inactive or inconclusive; further: nearly all actives have a fitted effect of over 65% in size); details: recombinant CYP3A4, Luciferin-PPXE luminescence, 60 min; series mostly up to 11.4 µM
Summary of the method: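 Human CYP3A4 dealkylates Luciferin-PPXE to luciferin, which luciferase detection converts to light. Substrate was at its KM (25uM), buffer 200mM KPO4, reaction 60 min at RT.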

[11] = target: Cytochrome P450 3A4 (Homo sapiens) (UniProt P08684); experiment: qHTS Assay for Inhibitors and Substrates of Cytochrome P450 3A4 (AID 884; active means well fitted curve in the direction sought with a large enough effect; an effect the other way counts as inactive or inconclusive; further: nearly all actives have a fitted effect of over 50% in size; further: potency means the concentration at half of the fitted maximal effect); details: recombinant CYP3A4, Luciferin-PPXE luminescence; series mostly up to 57.1 µM
Summary of the method: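 Luminescent readout of luciferin produced by CYP3A4 (20 nM) dealkylation of Luciferin-PPXE, 25 uM (its KM). NADPH-driven reaction ran 60 min at RT after 10 min compound preincubation; data scaled to 57 uM ketoconazole as 100% inhibition.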

[12] = target: Cytochrome P450 2C19 (Homo sapiens) (UniProt P33261); experiment: qHTS Assay for Inhibitors and Substrates of Cytochrome P450 2C19 (AID 899; active means well fitted curve in the direction sought with a large enough effect; an effect the other way counts as inactive or inconclusive; further: nearly all actives have a fitted effect of over 60% in size; further: potency means the concentration at half of the fitted maximal effect); details: recombinant CYP2C19, luciferin-H EGE luminescence; series mostly up to 11.4 µM
Summary of the method: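 NADPH-dependent conversion of Luciferin-H EGE (10uM, at KM) by 5nM enzyme in 50mM KPO4, 60 min at 37C following 10 min compound preincubation. Stopped with luciferin detection buffer; luminescence read after 20 min.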

[13] = target: Cytochrome P450 2D6 (Homo sapiens) (UniProt P10635); experiment: qHTS Assay for Inhibitors and Substrates of Cytochrome P450 2D6 (AID 891; active means well fitted curve in the direction sought with a large enough effect; an effect the other way counts as inactive or inconclusive; further: nearly all actives have a fitted effect of over 60% in size; further: potency means the concentration at half of the fitted maximal effect); details: recombinant CYP2D6, luciferin-ME EGE luminescence; series mostly up to 11.4 µM
Summary of the method: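 Luminescent read-out of luciferin formed by 5 nM human CYP2D6 demethylating 30 uM Luciferin-ME EGE (Km level) over 60 min at room temperature after NADPH regeneration addition. Data normalized to full inhibition by 1.43 uM quinidine.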

Chain of Lysosomal acid glucosylceramidase (Homo sapiens) (P04062 whole entry, looked up): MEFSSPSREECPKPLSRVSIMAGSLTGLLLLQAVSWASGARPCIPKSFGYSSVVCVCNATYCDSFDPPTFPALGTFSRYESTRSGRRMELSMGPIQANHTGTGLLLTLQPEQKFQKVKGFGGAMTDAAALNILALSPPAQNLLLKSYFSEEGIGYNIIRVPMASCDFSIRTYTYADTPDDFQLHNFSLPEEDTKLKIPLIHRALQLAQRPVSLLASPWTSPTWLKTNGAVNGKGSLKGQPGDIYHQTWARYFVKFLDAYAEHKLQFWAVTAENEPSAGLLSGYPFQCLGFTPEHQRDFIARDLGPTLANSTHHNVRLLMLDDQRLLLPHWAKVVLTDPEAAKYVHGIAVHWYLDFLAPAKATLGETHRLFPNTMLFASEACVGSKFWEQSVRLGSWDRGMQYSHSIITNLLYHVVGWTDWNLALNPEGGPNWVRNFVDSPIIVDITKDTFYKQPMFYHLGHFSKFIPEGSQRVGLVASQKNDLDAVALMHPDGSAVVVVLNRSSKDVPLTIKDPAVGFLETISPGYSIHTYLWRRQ
Chain of 3',5'-cyclic-AMP phosphodiesterase 4B (Homo sapiens) (Q07343 whole entry, looked up): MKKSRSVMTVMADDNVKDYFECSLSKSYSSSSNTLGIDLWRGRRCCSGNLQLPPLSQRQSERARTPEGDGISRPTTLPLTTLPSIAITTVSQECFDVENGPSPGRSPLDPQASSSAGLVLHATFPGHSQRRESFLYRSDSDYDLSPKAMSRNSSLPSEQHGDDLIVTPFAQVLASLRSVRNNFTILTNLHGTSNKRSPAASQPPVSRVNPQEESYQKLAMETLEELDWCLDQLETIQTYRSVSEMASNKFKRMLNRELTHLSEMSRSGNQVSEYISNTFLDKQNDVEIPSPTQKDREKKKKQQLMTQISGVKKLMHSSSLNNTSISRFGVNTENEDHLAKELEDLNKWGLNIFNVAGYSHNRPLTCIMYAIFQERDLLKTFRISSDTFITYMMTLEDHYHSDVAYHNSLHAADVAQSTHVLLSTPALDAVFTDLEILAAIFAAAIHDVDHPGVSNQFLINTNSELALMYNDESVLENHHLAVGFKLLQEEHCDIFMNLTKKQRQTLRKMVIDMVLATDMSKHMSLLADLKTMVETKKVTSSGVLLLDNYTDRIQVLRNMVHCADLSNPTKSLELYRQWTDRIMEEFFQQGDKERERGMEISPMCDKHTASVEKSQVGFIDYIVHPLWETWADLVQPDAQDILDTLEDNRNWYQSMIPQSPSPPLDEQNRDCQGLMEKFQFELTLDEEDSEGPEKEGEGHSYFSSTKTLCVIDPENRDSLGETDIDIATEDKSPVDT
Chain of Glucocorticoid receptor (Homo sapiens) (P04150 whole entry, looked up, the tested form may be a part): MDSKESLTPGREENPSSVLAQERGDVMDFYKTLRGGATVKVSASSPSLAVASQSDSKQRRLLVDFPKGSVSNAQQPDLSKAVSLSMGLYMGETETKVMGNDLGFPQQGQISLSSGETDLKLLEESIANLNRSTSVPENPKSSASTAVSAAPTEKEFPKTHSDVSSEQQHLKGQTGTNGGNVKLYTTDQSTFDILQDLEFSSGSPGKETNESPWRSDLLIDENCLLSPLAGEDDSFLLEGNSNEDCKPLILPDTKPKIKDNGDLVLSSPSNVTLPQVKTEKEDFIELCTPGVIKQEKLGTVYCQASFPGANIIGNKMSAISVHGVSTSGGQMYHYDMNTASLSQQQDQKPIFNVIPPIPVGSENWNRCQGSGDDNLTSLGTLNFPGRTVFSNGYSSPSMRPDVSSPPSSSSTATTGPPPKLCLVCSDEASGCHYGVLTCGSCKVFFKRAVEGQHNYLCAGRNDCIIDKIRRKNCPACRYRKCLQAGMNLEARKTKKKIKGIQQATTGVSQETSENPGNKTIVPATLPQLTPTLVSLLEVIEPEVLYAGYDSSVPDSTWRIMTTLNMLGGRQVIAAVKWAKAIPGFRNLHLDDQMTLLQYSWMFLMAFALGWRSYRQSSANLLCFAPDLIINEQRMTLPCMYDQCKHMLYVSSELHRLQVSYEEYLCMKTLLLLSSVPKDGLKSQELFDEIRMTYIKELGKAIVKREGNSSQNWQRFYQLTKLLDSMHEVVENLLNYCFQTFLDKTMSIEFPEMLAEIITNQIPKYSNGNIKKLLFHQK
Chain of Cytochrome P450 2C19 (Homo sapiens) (P33261 whole entry, looked up): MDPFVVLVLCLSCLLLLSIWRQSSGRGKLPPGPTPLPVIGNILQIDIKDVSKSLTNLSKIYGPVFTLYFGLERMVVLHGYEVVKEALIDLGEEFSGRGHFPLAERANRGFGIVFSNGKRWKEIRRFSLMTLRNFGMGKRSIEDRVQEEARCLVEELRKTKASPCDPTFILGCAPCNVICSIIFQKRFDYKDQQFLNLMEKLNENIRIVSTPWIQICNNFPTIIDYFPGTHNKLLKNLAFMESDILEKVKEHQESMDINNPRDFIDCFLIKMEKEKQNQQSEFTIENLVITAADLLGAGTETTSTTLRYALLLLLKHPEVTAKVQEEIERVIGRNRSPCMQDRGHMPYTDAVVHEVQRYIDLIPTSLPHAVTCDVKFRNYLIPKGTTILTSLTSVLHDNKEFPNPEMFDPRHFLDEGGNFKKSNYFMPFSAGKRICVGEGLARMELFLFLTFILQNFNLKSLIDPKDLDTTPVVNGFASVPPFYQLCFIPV
Chain of Cytochrome P450 2D6 (Homo sapiens) (P10635 whole entry, looked up): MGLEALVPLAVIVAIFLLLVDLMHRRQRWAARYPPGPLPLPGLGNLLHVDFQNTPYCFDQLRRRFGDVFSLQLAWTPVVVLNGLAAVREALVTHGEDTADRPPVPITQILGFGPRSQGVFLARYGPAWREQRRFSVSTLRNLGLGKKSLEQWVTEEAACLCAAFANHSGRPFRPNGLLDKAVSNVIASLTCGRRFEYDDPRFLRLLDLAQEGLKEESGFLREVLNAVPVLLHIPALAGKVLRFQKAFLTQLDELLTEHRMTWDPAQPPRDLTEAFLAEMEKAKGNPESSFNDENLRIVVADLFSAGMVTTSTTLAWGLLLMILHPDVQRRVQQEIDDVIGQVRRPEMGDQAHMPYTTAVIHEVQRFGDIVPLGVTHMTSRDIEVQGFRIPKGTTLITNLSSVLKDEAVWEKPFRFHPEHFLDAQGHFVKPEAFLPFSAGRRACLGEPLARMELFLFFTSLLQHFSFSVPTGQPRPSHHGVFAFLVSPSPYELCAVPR
Chain of Cytochrome P450 2C9 (Homo sapiens) (P11712 whole entry, looked up): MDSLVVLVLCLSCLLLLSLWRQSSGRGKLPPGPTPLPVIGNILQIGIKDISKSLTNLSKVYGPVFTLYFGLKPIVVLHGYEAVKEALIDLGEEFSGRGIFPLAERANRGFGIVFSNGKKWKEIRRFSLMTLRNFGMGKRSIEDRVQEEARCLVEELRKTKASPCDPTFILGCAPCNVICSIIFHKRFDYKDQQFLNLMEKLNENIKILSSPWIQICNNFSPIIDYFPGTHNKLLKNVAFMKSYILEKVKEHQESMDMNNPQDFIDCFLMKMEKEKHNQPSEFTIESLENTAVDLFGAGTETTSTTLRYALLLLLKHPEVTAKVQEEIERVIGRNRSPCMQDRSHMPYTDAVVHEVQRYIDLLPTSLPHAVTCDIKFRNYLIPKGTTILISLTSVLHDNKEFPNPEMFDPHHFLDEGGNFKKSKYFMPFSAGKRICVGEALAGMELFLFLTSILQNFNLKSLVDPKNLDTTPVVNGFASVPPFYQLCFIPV
Chain of Cytochrome P450 3A4 (Homo sapiens) (P08684 whole entry, looked up): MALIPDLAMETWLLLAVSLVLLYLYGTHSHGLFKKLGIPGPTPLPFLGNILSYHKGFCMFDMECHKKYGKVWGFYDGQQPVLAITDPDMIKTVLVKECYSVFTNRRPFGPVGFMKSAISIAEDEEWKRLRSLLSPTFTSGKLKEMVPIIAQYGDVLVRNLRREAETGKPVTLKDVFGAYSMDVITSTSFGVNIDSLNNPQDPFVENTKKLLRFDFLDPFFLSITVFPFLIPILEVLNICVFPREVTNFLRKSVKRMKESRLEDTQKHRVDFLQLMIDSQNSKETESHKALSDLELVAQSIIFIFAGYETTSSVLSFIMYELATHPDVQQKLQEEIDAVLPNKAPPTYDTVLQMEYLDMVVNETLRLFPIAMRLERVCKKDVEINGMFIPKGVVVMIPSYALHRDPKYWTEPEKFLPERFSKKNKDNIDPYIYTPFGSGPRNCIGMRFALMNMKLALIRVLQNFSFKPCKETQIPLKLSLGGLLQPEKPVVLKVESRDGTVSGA

Structure (SMILES)	Potency [1]	activity change, negative = inhibition [2]	activity change, negative = inhibition [3]	activity, negative = inhibition [4]	Potency [5]	Potency [6]	Potency [7]	Potency [8]	Potency [9]	Potency [10]	Potency [11]	activity change, negative = inhibition [11]	Potency [12]	Potency [13]
NNS(=O)(=O)c1cc(C(=O)O)cc(C(=O)O)c1	> 11.4 µM	4.57%	14.9%	3.48%	> 46 µM	> 9.22 µM	inactive	inactive						
c1ccc(CCN2CCN=C2Cc2ccccc2)cc1	> 11.4 µM	6.53%	-21.9%	14.6%	> 46 µM	> 9.22 µM	inactive	inactive						
O=C(O)c1cc(C(=O)O)cc(N2C(=O)c3ccccc3C2=O)c1	> 11.4 µM	4.16%	6.56%	-2.79%	> 46 µM	> 9.22 µM	inactive	inactive						
COc1cc2c(cc1O)[C@@H](c1cc(O)c(O)c(OC)c1)[C@@](O)(C(=O)O)[C@@H](CO)[C@@H]2O	> 11.4 µM	0.0448%	-5.96%	4.61%	> 46 µM	> 9.22 µM	inactive	inactive						
Cc1nc(N)nc2ccccc12	> 11.4 µM	-0.162%	0.491%	2.21%	> 46 µM	> 9.22 µM	inactive	inactive						
CC(=O)Nc1c(C)cc(OCC(=O)O)cc1C	> 11.4 µM	-0.915%	19.3%	12.5%	> 46 µM	> 9.22 µM	inactive	inactive						
C[N+](C)(C)CC(=O)N/N=C\c1c(O)ccc2ccccc12	> 11.4 µM	3.17%	-5.58%	10.1%	> 46 µM	> 9.22 µM	inactive	inactive						
O=C(O)CCc1ccc(-c2ccccc2)[nH]1	> 11.4 µM	2.27%	13.2%	1.73%	> 46 µM	> 9.22 µM	inactive	inactive						
N[C@@]1(C(=O)O)CCC[C@@H]1C(=O)O	> 11.4 µM	6.92%	10.2%	9.09%	> 46 µM	> 9.22 µM	inactive	inactive						
O=C(O)c1ccccc1-c1ccccc1C(=O)c1ccccc1	> 11.4 µM	6.33%	5.49%	2.8%	> 46 µM	> 9.22 µM	inactive	inactive						
C[C@H](OP(=O)(O)O)[C@H](N)C(=O)O	> 11.4 µM	0.907%	13.7%	-1.55%	> 46 µM	> 9.22 µM	inactive	inactive						
c1ccc(-c2ccc(-c3ccc(C4=NCCN4)cc3)o2)cc1	> 11.4 µM	8.2%	9.65%	25.4%	> 46 µM	> 9.22 µM	inactive	inactive						
O=C(O)[C@H]1CCCC[C@@H]1C(=O)Nc1nc2ccccc2[nH]1	> 11.4 µM	1.58%	9.82%	2.07%	> 46 µM	> 9.22 µM	inactive	inactive						
Cc1cccc(CNc2ncnc3[nH]ncc23)c1	> 11.4 µM	-1.11%	-3.71%	-8.78%	> 46 µM	> 9.22 µM	inactive	inactive						
CC1=NNC(=S)NCCCN2CCN(CCCNC(=S)NN=C(C)C=NNC(=S)NCCCN3CCN(CCCNC(=S)NN=C1)CC3)CC2	> 11.4 µM	4.7%	5.96%	-0.247%	> 46 µM	> 9.22 µM	inactive	inactive						
CCN(CC(=O)O)C(=O)c1cccnc1	> 11.4 µM	-4.46%	5.05%	-6.57%	> 46 µM	> 9.22 µM	inactive	inactive						
O=C(O)CCC(=O)c1ccc[nH]1	> 11.4 µM	-0.936%	3.55%	3.5%	> 46 µM	> 9.22 µM	inactive	inactive						
FC(F)(F)c1nc2nc(Cl)c(Cl)nc2n1CCCN1CCOCC1	> 11.4 µM	9.81%	-3.79%	2.08%	> 46 µM	> 9.22 µM	inactive	inactive	2.51 µM (active)	inactive				
O=C(O)CSCc1cccc2ccccc12	> 11.4 µM	-0.864%	16.3%	2.65%	> 46 µM	> 9.22 µM	inactive	inactive						
CC(=O)n1c(COS(C)(=O)=O)nc2ccccc21	> 11.4 µM	-2.19%	8.51%	-1.19%	> 46 µM	> 9.22 µM	inactive	inactive		inactive				
O=C(NNS(=O)(=O)c1ccccc1)c1cccnc1	> 11.4 µM	16.3%	7.27%	2.24%	> 46 µM	> 9.22 µM	inactive	inactive		inactive				
CN1CCC(n2[nH]c(-c3ccccc3)c(Cc3ccccc3)c2=O)CC1	> 11.4 µM	-1.32%	-82.4% (active)	11.1%	> 46 µM	> 9.22 µM	inactive	inactive		inactive	3.98 µM (active)			
Cc1c(-c2nc(N)nc(C3CC3)c2C)nc(N)nc1C1CC1	> 11.4 µM	2.87%	4.67%	5.17%	> 46 µM	> 9.22 µM	inactive	inactive						
CSc1nc2cc(S(=O)(=O)N3CCCCC3)ccc2s1	> 11.4 µM	-19.7%	-0.492%	-6.1%	> 46 µM	> 9.22 µM	inactive	inactive				50.1% [at 11.4 µM]	1.26 µM (active)	
O=C(O)CSc1n[nH]c(=O)[nH]c1=O	> 11.4 µM	0.951%	5.38%	13.4%	> 46 µM	> 9.22 µM	inactive	inactive	inactive			-64.1% [at 11.4 µM]	inactive	inactive
Clc1cccc(Cl)c1C(Nc1nncs1)Nc1nncs1	> 11.4 µM	-1.25%	2.41%	-3.83%	> 46 µM	> 9.22 µM	inactive	inactive						
COCCn1c(=O)c(-c2cc(F)cc(F)c2)nc2cnc(Oc3ccc(OC)cc3)nc21	> 11.4 µM	-11.1%	0.515%	-2.08%	> 9.22 µM	> 46 µM	inactive	inactive		inactive				
CN(Cc1cc(Br)cc(Br)c1O)Cc1c(O)ccc2ccccc12	> 11.4 µM	3.01%	-25.5%	-8.41%	> 46 µM	> 9.22 µM	inactive	inactive		inactive			0.501 µM (active)	1.58 µM (active)
O=C1c2ccccc2C(=O)c2c1ccc(N1C(=O)c3ccccc3C1=O)c2-c1c(N2C(=O)c3ccccc3C2=O)ccc2c1C(=O)c1ccccc1C2=O	> 11.4 µM	-8.78%	-22.9%	12%	> 46 µM	> 9.22 µM	inactive	inactive	inactive				inactive	inactive
C[C@@H](C(=O)O)/C(=C/c1ccc2c(c1)OCO2)C(=O)O	> 11.4 µM	-12.8%	1.64%	-5.22%	> 46 µM	> 9.22 µM	inactive	inactive	2.51 µM (active)	inactive				
